# Measurements taken from PubChem BioAssay AID504652 (National Center for Advancing Translational Sciences (NCATS), 2011).
# Several values for one entry are separate records, joined by “and”; a condition that tells them apart may be missing. Equal entries are not always repeated. The campaign covered roughly 360,000 compounds. About 11,000 (3.1%) were called active. This excerpt belongs to a sample that is enriched for actives. A number with no mark means an inactive call. No stated cut-off is given here; in the data, active means activity change below about -30%; inactive means the rest.
# Target: D(1A) dopamine receptor (Homo sapiens) (UniProt P21728)
# Sequence (P21728 whole entry, looked up): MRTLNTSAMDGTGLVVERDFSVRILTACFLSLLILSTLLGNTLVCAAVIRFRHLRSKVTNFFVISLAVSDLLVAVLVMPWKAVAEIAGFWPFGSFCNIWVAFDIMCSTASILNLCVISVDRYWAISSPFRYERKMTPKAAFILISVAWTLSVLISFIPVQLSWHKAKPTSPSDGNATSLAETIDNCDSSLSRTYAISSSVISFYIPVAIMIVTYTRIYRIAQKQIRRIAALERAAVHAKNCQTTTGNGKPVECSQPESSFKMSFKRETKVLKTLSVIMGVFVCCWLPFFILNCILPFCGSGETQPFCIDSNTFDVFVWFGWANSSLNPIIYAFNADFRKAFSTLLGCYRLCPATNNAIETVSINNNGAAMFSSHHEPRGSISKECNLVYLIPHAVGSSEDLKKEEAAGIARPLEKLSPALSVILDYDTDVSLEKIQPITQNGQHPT
# Assay: Antagonist of Human D 1 Dopamine Receptor: qHTS
# Conditions: HEK293 TREx D1 cells, calcium flux, dopamine EC80; at 10 µM; stronger effect = lower value
# Summary of the method: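 HEK293 T-REx cells expressing inducible, force-coupled D1 receptor; no-wash Ca dye, 30–90 min RT. Cmpd → 180 s read at 1 Hz → EC80 DA → 180 s read.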
# On the % scale 0 is the no-effect control and ±100 the full control effect.
row,SMILES,"activity change, negative = inhibition"
1,COc1ccc(-n2c(SCC(N)=O)nc3c(oc4ccccc43)c2=O)cc1,10.8%
2,Cc1c(Cl)cccc1NC(=O)N1CCN(C(=O)c2nsc3ccccc23)CC1,-9.22%
3,CCN(CC)C(=O)CSc1nnc(-c2ccc(S(=O)(=O)NCc3ccccc3Cl)cc2)o1,-32.6% (active)
4,Cc1nn(-c2ccccc2)c(C)c1NC(=O)COC(=O)c1cc(Cl)ccc1O,-7%
5,Cc1ccc(S(=O)(=O)c2c(N)n(C)c3nc4ccccc4nc23)cc1,-3.59%
6,Cc1ccccc1NC(=S)N(CCCN1CCOCC1)Cc1cccs1,-5.87%
7,COc1ccc(C(=O)Nc2nonc2-c2ccc(OC)c(OC)c2)cc1Cl,0.206%
8,COc1ccc(Br)cc1CNC(=O)c1cc(=O)[nH]c2ccc(S(=O)(=O)N3CCCC3)cc12,2.78%
9,CCNS(=O)(=O)c1ccc(NC(=O)Nc2cccc(OC)c2)cc1,-47.6% (active)
10,CCc1ccccc1NC(=O)c1ccc2c(c1)CCN2S(C)(=O)=O,6.15% and -13%
11,O=C(CSc1n[nH]c(-c2cccnc2)n1)Nc1ccc(Cl)cc1,24.7%
12,COc1cc(OC)c(C2C=C(C(=O)O)Nc3ncnn32)cc1OC (stereo not given),4.4%
13,Cc1ccc(NC(=O)c2nc(S(=O)(=O)Cc3cccc(C)c3)ncc2Cl)cc1,-29.3%
14,c1cnn(-c2cc(N3CCOCC3)ncn2)c1,3.42%
15,O=C1C=C(c2cc(C(F)(F)F)cc(C(F)(F)F)c2)C[C@@H](c2ccc3c(c2)OCO3)C1,-12.8%
16,Cc1ccccc1NC(=O)CN1C(=O)C(C)(C)c2ccccc21,10.3%
17,CC1=C(c2ccc(C)cc2)S(=O)(=O)NC1=NCCCN1CCN(c2cc(C)ccc2C)CC1,10.4%
18,Cn1c(=O)c2c(SCC(=O)N3CCc4ccccc43)nc(-c3ccc(Cl)cc3)nc2n(C)c1=O,-4.79%
19,O=C(COc1ccccc1)NCc1ccc2c(c1)CCN2C(=O)c1ccc(F)cc1,-7.02%
20,COc1ccc(/C(N)=N/OC(=O)CCCc2ccccc2)cc1,-50.3% (active)
21,CN(C)c1ccc(C(CNS(=O)(=O)c2cc(F)ccc2F)N2CCOCC2)cc1 (stereo not given),-3.66%
22,O=C(NCCNc1ccc([N+](=O)[O-])cc1)c1cccc2c(Br)cccc12,-63.4% (active)
23,CCN(Cc1ccncc1)C(=O)c1cccc(S(=O)(=O)N2CCOCC2)c1,-44.2% (active)

row,SMILES,"activity change, negative = inhibition"
1,COc1ccc(-n2c(SCC(=O)NCc3ccco3)nnc2-c2c[nH]c3ccccc23)cc1,-90% (active)
2,COc1cc(CN(CC2CCCO2)C(=O)c2ccccc2F)cc(OC)c1OC (stereo not given),-5.27%
3,CCOC(=O)c1ccc(NC(=O)CCS(=O)(=O)c2ccc(C)cc2)cc1,2.9%
4,CCCOc1cccc(C(=O)Nc2cccc(NC(=O)c3ccc(C(C)(C)C)cc3)c2)c1,-1.05%
5,Cc1cccc(N2CCN(C(=O)CCSCc3ccccc3F)CC2)c1C,10%
6,COc1ccc(NS(=O)(=O)c2ccc(NC(=O)c3ccc(N(C)S(C)(=O)=O)cc3)cc2)cc1,3.18%
7,Nn1c(SCC(=O)NC2CCCC2)nnc1-c1ccccc1F,10.8%
8,CCOC(=O)c1cccc(NC(=O)Cn2cnc3nc4c(cc3c2=O)CCCC4)c1,17.9%
9,Cc1c(NC(=O)C(C)(C)C)cccc1-c1nc2ccccc2s1,0.443%
10,C[C@H](NC(=O)c1nc[nH]c1C(=O)NCC(=O)OC(C)(C)C)C(=O)OCc1ccccc1,-24.2%
11,C#CCOCCOCCOCCNc1nc(N2CCN(C(=O)[C@H](CCC(=O)O)n3cc(C(N)CO)nn3)CC2)nc(N2CCN(C(=O)[C@H](CCCCN)n3cc(C(N)[C@H](C)CC)nn3)CC2)n1 (stereo not given in full),-39.7% (active)
12,Cc1ccc(-n2nc(C)c(C(=O)O)c2-n2cccc2)cc1,-8.13%
13,CCOC(=O)c1ccc(NC(=O)CCn2cnnn2)cc1,14.2%
14,O=C(Nc1cc(C(F)(F)F)ccc1Cl)c1ccc2c(c1)CCN2S(=O)(=O)c1ccccc1,3.06%
15,CCOc1ccc(NC(=O)c2cc(S(=O)(=O)N3CCCC3)c[nH]2)cc1,-12.2%
16,Cc1ccccc1OCC(=O)Nc1c(C(=O)Nc2ccccc2F)oc2ccccc12,-7.86%
17,O=C(NCCc1ccc(Cl)cc1)c1cccc(N2CCCC2=O)c1,-8.26%
18,Cc1ccc(N2CC(C(=O)Nc3ccc(N(C)C)cc3)CC2=O)cc1Cl (stereo not given),2.7%
19,Cc1oc2cc(Br)c(O)c(Br)c2c1C(=O)c1ccccc1,-4.24%
20,c1ccc(-n2ncc3c2ncn2c(C4CCCCC4)nnc32)cc1,-30.2% (active)
21,CNc1ccc(-c2nc(-c3ccccc3C)no2)cc1[N+](=O)[O-],-6.85%
22,Cc1ccc(Cn2c(CNC(=O)Cc3cccc(C)c3)nc3cccnc32)cc1,-3.78%
23,[O-][n+]1c2c(nn1-c1ccc(Cl)c(Cl)c1)-c1nonc1CC2,-35.4% (active)

row,SMILES,"activity change, negative = inhibition"
1,COc1ccc(C)cc1NC(=O)CSc1ccc(Cl)cc1,3.7%
2,O=C(NC(=O)c1cc(OCC(F)(F)F)ccc1OCC(F)(F)F)Nc1ccccc1,-35% (active)
3,Cc1cc(Cl)c(S(=O)(=O)Nc2ccc3c(c2)OCCO3)cc1OCC(N)=O,-35.2% (active)
4,COc1ccc(N2C(=O)CS(=O)(=O)C23C(=O)N(Cc2ccc(C)cc2)c2ccccc23)cc1Cl (stereo not given),-16%
5,CCS(=O)(=O)n1nc(-c2ccccc2)nc1SCc1ccccc1,-30.7% (active)
6,CCOC(=O)c1c(NC(=O)CSc2cn(CCNC(=O)c3cccc(C(F)(F)F)c3)c3ccccc23)sc2c1CCC2,-11.4%
7,CCC(NC(=O)c1cc(COc2ccc(F)c(F)c2)on1)c1ccncc1 (stereo not given),-27.1%
8,Cn1c(=O)c2c(-c3ccccc3Br)n(Cc3ccccc3)cc2n(C)c1=O,-11.3%
9,CCOC(=O)c1cnc2c(C)cc(C)cc2c1Nc1ccc(N2CCOCC2)cc1,15.4%
10,Cc1cccc(N(C)C(=O)CS(=O)(=O)c2cccc3nsnc23)c1,9.37%
11,COc1ccc(Cn2c(=O)c3oc4ccccc4c3n(CC(=O)Nc3ccc(F)cc3F)c2=O)cc1,-7.86%
12,CCc1ccc(CNC(=O)c2cc3c(=O)n(CC)c4ccccc4c3s2)cc1,11%
13,O=C(Nc1ccc2c(c1)OCCO2)C1CCCC1,-32.7% (active)
14,O=C(CCn1c(=O)[nH]c2ccccc2c1=O)NCCCN1CCN(c2cccc(Cl)c2)CC1,-49% (active)
15,Oc1ccc(Cl)cc1C1C=C(c2ccc3c(c2)OCO3)NC(c2c(F)cccc2Cl)N1 (stereo not given),-6.98%
16,O=C(CSc1ccccc1F)NC1CCS(=O)(=O)C1 (stereo not given),2.27%
17,COc1ccc(NC(=O)CSc2nnc(-c3cccs3)n2Cc2ccco2)cc1OC,8.42%
18,O=C(OCC(=O)N1CCN(C(=O)c2ccco2)CC1)c1ccc(Cl)c(Cl)c1,-10.9%
19,OCCC1CN(Cc2cnc(-c3ccccc3)s2)CCN1CCc1ccccc1 (stereo not given),-3.13%
20,CCOc1ccc(N(CC(=O)NCCOc2ccccc2OC)S(=O)(=O)c2ccccc2)cc1,-9.44%
21,O=C(CSc1nnc(-c2ccc(NS(=O)(=O)c3ccccc3)cc2)o1)NCC1CCCO1 (stereo not given),-3.8%
22,Cc1ccc(CCNC(=O)Cn2c(-c3cccs3)cc3cc(F)ccc32)cc1,-40.1% (active)
23,COc1cc(C(=O)NNC(=O)c2ccc(S(=O)(=O)N3CCCCC3)cc2)cc(OC)c1OC,-4.12%

row,SMILES,"activity change, negative = inhibition"
1,COc1ccccc1CN1CCC(CNC(=O)c2cnn(-c3ccccc3Cl)c2C2CCN(C(=O)OC(C)(C)C)CC2)CC1,-9.9%
2,O=C(Nc1ccc(C(=O)OCc2cc(=O)n3nc(C4CC4)sc3n2)cc1)c1ccc(F)cc1,4.99%
3,CCOC(=O)c1c(S(=O)(=O)NCC(=O)Nc2ccc(Cl)c(C(F)(F)F)c2)c(C)n(C)c1C,-17.1%
4,Cc1cccc(NC(=O)c2cc3c(C)nn(-c4ccccc4)c3s2)c1,1.08%
5,Cc1ccc(CCNC(=O)c2nnc(Cc3cccc(F)c3)o2)cc1,-1.29%
6,O=S(=O)(NC1CC1)c1ccc2c3c(cccc13)CC2,-23.6%
7,COc1ccc(NC(=O)c2sc3nc(-c4cc5cccc(OC)c5oc4=O)[nH]c(=O)c3c2C)cc1,7.97%
8,Cc1ccc(S(=O)(=O)N2CCN(C)CC2)cc1,0.986%
9,CCc1ccc(C(=O)N2CCN(S(=O)(=O)c3sc(C(=O)O)c(C)c3C(=O)O)CC2)cc1,-68.6% (active)
10,Cc1ccc(Nc2ccc(C(N)=O)cc2[N+](=O)[O-])cc1,-47.2% (active)
11,Cc1ccc(OCc2nc(C#N)c(N3CCCC3)o2)cc1,-1.06%
12,COc1ccc(-n2nc3c(c2NC(=O)Cc2cccc(C)c2)CS(=O)C3)cc1 (stereo not given),-10.2%
13,COc1ccc(CNC(=O)COC(=O)c2ccc(C)c(S(=O)(=O)N3CCOCC3)c2)cc1OC,13.1%
14,N/C(Cc1ccc([N+](=O)[O-])cc1)=N\OC(=O)C1CCCCC1,-11.7%
15,CC(=O)NCC(=O)N1CCC(n2nccc2NC(=O)CCCc2ccccc2)CC1,-10.3%
16,CCN(Cc1ccccc1)S(=O)(=O)c1cc2c3c(c1)CCN3C(=O)CC2,-34.1% (active)
17,O=C(NCc1ccccc1Cl)c1cccn1-c1nnc(N2CCCCC2)s1,-10.7%
18,Cc1ccc2nc(NC3=NCN(CCc4ccccc4)CN3)nc(C)c2c1,8.22%
19,CCOc1ccc(CN(C)C(=O)c2ccc(=O)[nH]c2)cc1,10.3%
20,CCN1CCN(c2ncc3c(n2)CC(c2ccccc2O)CC3=O)CC1 (stereo not given),0.271%
21,CCn1c(CNC(=O)C23CC4CC(CC(C4)C2)C3)nnc1SCC(=O)Nc1ccc(OC)cc1,17.4%
